Test results published in the supplement of paper PMC9694430.
Where a name gives a salt, the structure may show the parent alone.

Legend:
Test in all cases: thermal shift delta Tm vs DMSO control; higher = stronger stabilization (binding)
Details in all cases: 12.5 µM; protein concentration 2 µM
LOC_OS02G45750-cb003 = system: LOC_OS02G45750-cb003
Summary of the method: (§1)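 Compounds dissolved in DMSO were added to purified rice kinase domain constructs, which had been expressed in E. coli, for differential scanning fluorimetry. Each well held 19.5 μl of 2 μM kinase in 100 mM potassium phosphate pH 7.5, 150 mM NaCl, 10% glycerol and 5 × SYPRO Orange. Fluorescence was followed from 25°C to 95°C at a rate of 0.05°C/s. Shifts in Boltzmann-fitted melting temperature are triplicate means relative to DMSO-only protein.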

LOC_OS02G54510-cb004 = system: LOC_OS02G54510-cb004
Summary of the method: as §1

LOC_OS03G04050-cb001 = system: LOC_OS03G04050-cb001
Summary of the method: as §1

LOC_OS03G12390-cb001 = system: LOC_OS03G12390-cb001
Summary of the method: as §1

LOC_OS03G27990-cb004 = system: LOC_OS03G27990-cb004
Summary of the method: as §1

LOC_OS03G50450-cb001 = system: LOC_OS03G50450-cb001
Summary of the method: as §1

LOC_OS03G50810-cb003 = system: LOC_OS03G50810-cb003
Summary of the method: as §1

LOC_OS04G35114-cb001 = system: LOC_OS04G35114-cb001
Summary of the method: as §1

LOC_OS04G38480-cb003 = system: T1, LOC_OS04G38480-cb003
T1 sequence (whole entry): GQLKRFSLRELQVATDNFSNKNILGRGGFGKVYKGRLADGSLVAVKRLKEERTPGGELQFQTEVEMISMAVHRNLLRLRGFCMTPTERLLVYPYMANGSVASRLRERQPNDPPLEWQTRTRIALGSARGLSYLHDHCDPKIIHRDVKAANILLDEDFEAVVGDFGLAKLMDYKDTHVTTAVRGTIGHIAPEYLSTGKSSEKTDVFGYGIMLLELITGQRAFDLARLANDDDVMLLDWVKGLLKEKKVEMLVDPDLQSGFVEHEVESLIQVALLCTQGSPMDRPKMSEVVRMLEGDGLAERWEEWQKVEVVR
Summary of the method: as §1

LOC_OS04G41100-cb001 = system: T2, LOC_OS04G41100-cb001
T2 sequence (whole entry): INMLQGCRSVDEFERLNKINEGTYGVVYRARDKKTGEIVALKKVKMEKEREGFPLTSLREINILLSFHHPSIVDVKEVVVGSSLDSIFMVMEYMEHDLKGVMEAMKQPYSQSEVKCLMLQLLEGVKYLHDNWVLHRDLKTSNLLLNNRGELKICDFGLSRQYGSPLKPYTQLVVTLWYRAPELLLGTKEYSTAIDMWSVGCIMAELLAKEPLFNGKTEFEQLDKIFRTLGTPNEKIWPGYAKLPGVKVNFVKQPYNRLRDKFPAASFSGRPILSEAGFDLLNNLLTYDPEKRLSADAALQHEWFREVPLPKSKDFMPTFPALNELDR
Summary of the method: as §1

LOC_OS04G57630-cb004 = system: LOC_OS04G57630-cb004
Summary of the method: as §1

LOC_OS05G07850-cb002 = system: LOC_OS05G07850-cb002
Summary of the method: as §1

LOC_OS05G16824-cb004 = system: LOC_OS05G16824-cb004
Summary of the method: as §1

LOC_OS05G28520-cb001 = system: LOC_OS05G28520-cb001
Summary of the method: as §1

LOC_OS05G30820-cb001 = system: LOC_OS05G30820-cb001
Summary of the method: as §1

LOC_OS05G43570-cb004 = system: LOC_OS05G43570-cb004
Summary of the method: as §1

LOC_OS06G16330-cb003 = system: LOC_OS06G16330-cb003
Summary of the method: as §1

LOC_OS06G22820-cb001 = system: T3, LOC_OS06G22820-cb001
T3 sequence (whole entry): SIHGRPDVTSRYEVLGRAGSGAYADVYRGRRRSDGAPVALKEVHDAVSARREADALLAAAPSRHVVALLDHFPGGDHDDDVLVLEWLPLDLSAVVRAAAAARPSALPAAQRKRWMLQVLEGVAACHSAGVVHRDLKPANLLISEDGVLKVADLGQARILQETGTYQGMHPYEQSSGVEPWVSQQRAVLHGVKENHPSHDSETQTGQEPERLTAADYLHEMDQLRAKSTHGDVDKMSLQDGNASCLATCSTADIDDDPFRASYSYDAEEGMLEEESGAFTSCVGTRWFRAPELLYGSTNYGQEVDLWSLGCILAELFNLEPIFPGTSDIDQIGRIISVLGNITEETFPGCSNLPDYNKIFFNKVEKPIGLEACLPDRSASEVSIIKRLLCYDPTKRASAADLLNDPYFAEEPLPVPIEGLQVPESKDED
Summary of the method: as §1

LOC_OS07G06570-cb004 = system: LOC_OS07G06570-cb004
Summary of the method: as §1

LOC_OS07G07230-cb001 = system: LOC_OS07G07230-cb001
Summary of the method: as §1

Sequence of LOC_OS06G16330-cb003 (as listed by the source): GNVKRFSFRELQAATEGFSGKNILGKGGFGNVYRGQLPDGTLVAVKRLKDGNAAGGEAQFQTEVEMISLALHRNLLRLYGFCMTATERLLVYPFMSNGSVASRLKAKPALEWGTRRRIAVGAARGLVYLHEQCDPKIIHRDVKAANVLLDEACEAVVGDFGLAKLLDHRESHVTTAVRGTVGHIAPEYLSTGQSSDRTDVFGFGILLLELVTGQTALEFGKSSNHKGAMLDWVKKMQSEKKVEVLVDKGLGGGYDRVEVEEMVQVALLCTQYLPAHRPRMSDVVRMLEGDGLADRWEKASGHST

| SMILES | thermal shift delta Tm (LOC_OS02G45750-cb003) | thermal shift delta Tm (LOC_OS02G54510-cb004) | thermal shift delta Tm (LOC_OS03G04050-cb001) | thermal shift delta Tm (LOC_OS03G12390-cb001) | thermal shift delta Tm (LOC_OS03G27990-cb004) | thermal shift delta Tm (LOC_OS03G50450-cb001) | thermal shift delta Tm (LOC_OS03G50810-cb003) | thermal shift delta Tm (LOC_OS04G35114-cb001) | thermal shift delta Tm (LOC_OS04G38480-cb003) | thermal shift delta Tm (LOC_OS04G41100-cb001) | thermal shift delta Tm (LOC_OS04G57630-cb004) | thermal shift delta Tm (LOC_OS05G07850-cb002) | thermal shift delta Tm (LOC_OS05G16824-cb004) | thermal shift delta Tm (LOC_OS05G28520-cb001) | thermal shift delta Tm (LOC_OS05G30820-cb001) | thermal shift delta Tm (LOC_OS05G43570-cb004) | thermal shift delta Tm (LOC_OS06G16330-cb003) | thermal shift delta Tm (LOC_OS06G22820-cb001) | thermal shift delta Tm (LOC_OS07G06570-cb004) | thermal shift delta Tm (LOC_OS07G07230-cb001) |
| --- | --- | --- | --- | --- | --- | --- | --- | --- | --- | --- | --- | --- | --- | --- | --- | --- | --- | --- | --- | --- |
| C=CC(=O)Nc1ccc2ncnc(Nc3ccc(OCc4cccc(F)c4)c(Cl)c3)c2c1 | 2.15 °C | 0.29 °C | 1.39 °C | 2.82 °C | 1.09 °C | 1.56 °C | 1.76 °C | 1.62 °C | 4.58 °C | 1.61 °C | 2.39 °C | 1.81 °C | 3.11 °C | 1.71 °C | 0.87 °C | 2.77 °C | 1.04 °C | 2.98 °C | 1.79 °C | -0.18 °C |
| Cc1cc(Nc2cc(N3CCN(C)CC3)nc(Sc3ccc(NC(=O)C4CC4)cc3)n2)n[nH]1 [Tozasertib (VX-680, MK-0457)] | 6.99 °C | 1.33 °C | 0.64 °C | 1.35 °C | 0.54 °C | 3.08 °C | 4.7 °C | 8.53 °C | 2.62 °C | 2.03 °C | 5.53 °C | 8.32 °C | 15.4 °C | 2.06 °C | 0.66 °C | 0.98 °C | 5.98 °C | 0.83 °C | 0.91 °C | 0.6 °C |
| FC(F)c1nc2ccccc2n1-c1nc(N2CCOCC2)nc(N2CCOCC2)n1 | 0.78 °C | 0.23 °C | 0.44 °C | 0.51 °C | 0.31 °C | 0.75 °C | 0.35 °C | 0.03 °C | 1.98 °C | 0.9 °C | 0.39 °C | 0.04 °C | 1.24 °C | 0.54 °C | 0.54 °C | 0.5 °C | 0.49 °C | 0.93 °C | 0.84 °C | 0.3 °C |
| CC(C)n1nc(-c2ccc3oc(N)nc3c2)c2c(N)ncnc21 | 6.62 °C | 0.93 °C | 0.38 °C | 0.67 °C | 1.24 °C | 0.47 °C | 0.61 °C | 5.42 °C | 0.87 °C | 0.38 °C | 0.37 °C | 7.34 °C | -0.35 °C | 0.63 °C | 0.45 °C | 0.24 °C | 2.84 °C | 0.75 °C | 1.22 °C | 0.29 °C |
| C=CC(=O)Nc1cccc(Sc2nc(Nc3ccc(N4CCN(C)CC4)cc3)ncc2Cl)c1 | 1.15 °C | 0.86 °C | 0.43 °C | 2.55 °C | 2.86 °C | 1.29 °C | 4.92 °C | 4.33 °C | 1.07 °C | 1.47 °C | 4.52 °C | 11.5 °C | 7.67 °C | 7.81 °C | 2.25 °C | 0.95 °C | 5.61 °C | -0.33 °C | 0.28 °C | 0.95 °C |
| Cc1[nH]nc2ccc(-c3cncc(OC[C@@H](N)Cc4ccccc4)c3)cc12 | 2.29 °C | 0.14 °C | 0.35 °C | 3.08 °C | 0.34 °C | 0.59 °C | 1.41 °C | 1.06 °C | 0.62 °C | 1.9 °C | 0.79 °C | 6.97 °C | 1.39 °C | 0.6 °C | 0.56 °C | 1.24 °C | 0.93 °C | 0.49 °C | 0.93 °C | 0 °C |
| Cc1ccc(NC(=O)c2ccc(CN3CCN(C)CC3)cc2)cc1Nc1nccc(-c2cccnc2)n1 [Imatinib Mesylate (STI571)] | 0.55 °C | 0.16 °C | 0.17 °C | 0.88 °C | -0.03 °C | -0.05 °C | 0.09 °C | 0.75 °C | 0.34 °C | 0.59 °C | 0.35 °C | 2.65 °C | 0.21 °C | 0.58 °C | 0.32 °C | 0.49 °C | 0.2 °C | 0.68 °C | 1.07 °C | 0.85 °C |
| CCNC(=O)C#Cc1ccc2c(C(=Nc3ccc(CN(C)C)cc3)c3ccccc3)c(O)[nH]c2c1 | 7.14 °C | 2.44 °C | -0.2 °C | 1.25 °C | 0.99 °C | 0.07 °C | 4.57 °C | 9.15 °C | 1.25 °C | 4.14 °C | 2.92 °C | 5.17 °C | 8.59 °C | 0.18 °C | 0.42 °C | 0.36 °C | 1.85 °C | 0.09 °C | 0.62 °C | -0.34 °C |
| CC1(C)C=Cc2c(ccc3c2OC[C@@H](c2ccc(O)cc2O)C3)O1 [Glabridin] | 0.34 °C | -0.24 °C | 0.88 °C | 0.93 °C | 0.6 °C | 0.36 °C | 0.74 °C | 0.79 °C | 1.12 °C | 0.7 °C | 0.75 °C | 1.39 °C | 7.49 °C | 0.24 °C | -0.16 °C | 0.51 °C | 0.92 °C | 0.89 °C | 0.51 °C | -0.99 °C |
| O=C(c1cccc(Cl)c1F)N1CCN(Cc2cccc(Nc3nccs3)n2)CC1 | 0.38 °C | 0.15 °C | 0.55 °C | 0.36 °C | 0.38 °C | 0.14 °C | 1.09 °C | 7 °C | 2.88 °C | 0.42 °C | 1.01 °C | 7.36 °C | 3.48 °C | 1.87 °C | 0.31 °C | -0.14 °C | 10.8 °C | 0.57 °C | 1.24 °C | 0 °C |
| CO[C@H]1CC[C@H](N2C(=O)CNc3ncc(-c4ccc(C(C)(C)O)nc4)nc32)CC1 | 0.31 °C | -0.17 °C | 0.09 °C | -0.22 °C | -0.29 °C | 0.22 °C | 0.18 °C | -0.71 °C | 1.62 °C | 0.08 °C | -0.07 °C | 0.66 °C | -2.4 °C | 0.49 °C | 0.29 °C | 0.48 °C | -0.57 °C | 0.55 °C | 0.79 °C | 0.66 °C |
| COc1ccc(Oc2cc(NCCC(F)(F)F)c3ncc(-c4ccc(C(=O)NC5CC5)c(C)c4)n3n2)c(F)c1F | 0.77 °C | 0.01 °C | 0.48 °C | 0.31 °C | 0.55 °C | 0.46 °C | 1.7 °C | 1.1 °C | 1.64 °C | 0.4 °C | 0.38 °C | 2.11 °C | -2.18 °C | 1.04 °C | 0.67 °C | 0.63 °C | 0.09 °C | 0.73 °C | -0.39 °C | 1.65 °C |
